ATXN2 expr inh = Primary qHTS for Inhibitors of ATXN expression; AID 1745845, 2022; 360,000 tested, 0.72% active; HEK-293 ATXN2-luciferase reporter, luminescence, 24 h; Potency, µM (doses to about 57 µM), most hits filed as inhibitors; also: nearly all actives have a fitted effect of over 55% in size
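qHTS (up to 57 uM final) was run with 24 h compound exposure of reporter cells at 37 °C. Each well was multiplexed: SteadyGlo luminescence measured ATXN2-luciferase expression after a fluorogenic Gly-Phe-AFC viability readout (25 uM final).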
IL1B secr inh = qHTS for Inhibitors of Inflammasome Signaling: IL-1-beta AlphaLISA Primary Screen; THP-1 LPS/ATP IL-1B secretion, AlphaLISA, 16 h; hits give low values; activity change, % at 57.5 µM; 360,000 tested, 4.7% active; in the data active = activity change below about -50%; inconclusive = mostly about -30% to -49%
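THP-1 cells pretreated 1 hr with compounds (up to 57.5 uM final), then stimulated with LPS (250 ng/mL final) plus ATP (1.25 mM final); secreted IL-1B measured by AlphaLISA after 16 hr, decreased signal indicating inhibition.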
DRD3 agonist = qHTS of D3 Dopamine Receptor Agonist: qHTS | D(3) dopamine receptor (Homo sapiens), P35462 | D3R DiscoveRx beta-arrestin cells, luminescence, 90 min | max activation, % | 410,000 tested, 0.58% active; in the data active = max activation above about 30%
Target sequence (P35462 whole entry, looked up): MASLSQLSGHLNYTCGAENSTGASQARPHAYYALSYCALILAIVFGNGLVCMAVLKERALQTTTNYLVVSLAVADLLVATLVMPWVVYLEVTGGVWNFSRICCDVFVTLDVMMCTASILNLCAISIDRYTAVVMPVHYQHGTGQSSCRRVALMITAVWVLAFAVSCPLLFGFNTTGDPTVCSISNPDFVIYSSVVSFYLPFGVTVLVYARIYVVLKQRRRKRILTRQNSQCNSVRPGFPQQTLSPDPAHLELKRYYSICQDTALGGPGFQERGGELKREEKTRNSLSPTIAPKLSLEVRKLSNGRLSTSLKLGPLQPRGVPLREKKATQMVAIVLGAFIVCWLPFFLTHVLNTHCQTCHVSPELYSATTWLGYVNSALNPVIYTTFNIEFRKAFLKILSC
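Agonist mode: compounds and dopamine controls were applied to plated cells for 90 min at 37 degrees C after an overnight attachment at 1500 cells/well. Luminescent read-out followed 30 - 60 minutes at room temperature with DiscoveRx detection reagent.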
a7 integrin act = qHTS for Activators of Integrin-Mediated Alleviation for Muscular Dystrophy | alpha7betagal myoblasts, beta-gal FDG fluorescence, 48 h | Potency, µM (series often up to 38.3 µM), hits mostly activators | 350,000 tested, 0.064% active; also: nearly all actives have a fitted effect of over 60% in size
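alpha7betagal+/- myoblasts (passage 13, 250/well) treated 48 h at 37C with compounds at 1:260 dilution of DMSO stock. Lysed, then beta-galactosidase activity read as FDG fluorescence (ex 480/em 540) after 30 min, with pre-read for autofluorescence.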
D3 antag = qHTS of D3 Dopamine Receptor Antagonist: qHTS | max response, negative = inhibition, % | D3R cells, DiscoveRx beta-arrestin luminescence, antagonist mode; hits give low values | 360,000 tested, 2.5% active | AID 652054, 2013; in the data active = max response below about -50%; inconclusive = no clear call, values can overlap the other calls
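Cells plated overnight at 1500 cells/well, then exposed to library compounds with dopamine controls for 90 minutes at 37 degrees C. DiscoveRx reagent added for 30–60 minutes at room temperature; luminescence read, quantitative HTS format.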
S2 tox = Viability Counterscreen for Primary qHTS for Inhibitors of ATXN expression | Potency, µM (highest dose often 56.7 µM), usual class: cytotoxic | 400,000 tested, 0.49% active | S2 cells (HEK-293 line with an ATXN2-luciferase reporter) viability, CellTiter-Fluor protease fluorescence, 24 h | AID 651635, 2014; also: nearly all actives have a fitted effect of over 40% in size
Hits are given with their value; - = inactive; ? = inconclusive; . = not tested or not shown; ! = not active in a repeat; [ ] = remark or other dose. Only some compounds are listed: those with a hit (about 7% of all), similar ones and a draw of the others. Unless noted, calls follow the shape of the dose curve; as a rule, active = well fitted curve in the direction sought with a large enough effect; inconclusive = small, poorly fitted or top-dose-only effect, or another doubt; inactive = no such curve, though single readings can be large; an effect the other way counts as inactive or inconclusive.

SMILES	ATXN2 expr inh	IL1B secr inh	DRD3 agonist	a7 integrin act	D3 antag	S2 tox
c1ccc(-c2ccccc2OCCN2CCOCC2)cc1	-	-	-	-	-	-
CC(NC(=O)COC(=O)c1cc(NS(=O)(=O)c2ccc(Cl)c([N+](=O)[O-])c2)ccc1O)C1CC2CCC1C2 (stereo not given)	-	-107.4	-	-	-60.9	-
O=C(CNC1CCCCC1)Nc1ccc(S(=O)(=O)N2CCCCC2)cc1	-	-63	-	-	-	-
CC(C)(C)n1nnnc1C(c1ccccc1)N1CCN(CCN2CCOCC2)CC1 (stereo not given)	-	-	-	.	-	-
COc1ccccc1C(=O)NCC(=O)NC(C)CCc1ccccc1 (stereo not given)	-	-	-	-	-	-
O=[N+]([O-])c1cccc(COc2cccc(CN3CCOCC3)c2)c1	-	-	-	-	-65	-
CCOc1cc(/C=C2\CCC/C(=C\c3cc(Cl)c(O)c(OCC)c3)C2=O)cc(Cl)c1O	8.9µM	-100	-	-	-	16µM
Cc1ccc2c(c1)C(c1ccccc1)N(C(=O)c1ccc(S(=O)(=O)N3CCCC3)cc1)CC(=O)N2 (stereo not given)	-	.	-	.	.	-
O=C(CN1CCN(c2ccccc2)CC1)Nc1ccccc1Cl	-	-	-	-	-	-
CC(=O)c1sc2nc(-c3ccc(C)cc3)c3c(c2c1N)CCCC3	-	-	52	-	-	.
Cc1ccc(CN2CCN(CCCc3ccccc3)CC2CCO)cc1 (stereo not given)	.	-	-	-	?	-
COc1cc(CNCCc2c[nH]c3ccccc23)ccc1OCc1ccccc1F	?	-57	-	-	-56	?
CC(C)N(c1ccccc1)c1ccc(NC(=S)NCCN(C)C)cc1	?	.	-	-	-73	-
CC(C)COP(=O)(OCC(C)C)C(Nc1ccccc1)c1ccccc1 (stereo not given)	-	-57.5	-	-	-	-
c1ccc2c(CC3=NCCN3)cccc2c1	-	-	-	.	-	-
CC12CCC(=O)N1C(C(=O)OCC(=O)Nc1ccc(Cl)c(Cl)c1)CS2 (stereo not given)	-	-57.8	-	-	-	-
c1ccc(-c2nnc3sc(-c4ccncc4)nn23)cc1	-	-51	-	?	-	-
COc1ccccc1-n1c(CNC(=O)c2ccc(S(=O)(=O)N3CCOCC3)cc2)n[nH]c1=S	-	-	-	-	-	-
O=C(C1CCN(Cc2ccc(Cl)cc2)CC1)N1CCN(C(c2ccccc2)c2ccccc2)CC1	?	-53	-	-	-	?
C=CC[C@H](CC(=O)N(CCO)Cc1ccccc1)C(=O)N[C@H](COC(=O)[C@H](CC=C)CC(=O)OC(C)(C)C)Cc1c[nH]c2ccccc12	?	-60	-	-	-	22µM
CC(=O)NC(c1ccccc1)c1cc([N+](=O)[O-])c2cccnc2c1O (stereo not given)	?	-	-	-	?	?
CC(C)CN(C(=O)c1ccco1)c1nc2ccccc2s1	-	-	-	-	-	-
CC(=O)c1c(C)oc2ccc(N(C(C)=O)S(=O)(=O)c3ccc(Br)cc3)cc12	-	-	-	-	-	-
COC1=CC(=O)c2c(ccc3ncnc(N)c23)C1=O	2.8µM	-112	-	-	-65	3.5µM
O=C(NC(=S)NNC(=O)c1ccccc1O)c1cccs1	-	-	37	-	-	-
SMILES	ATXN2 expr inh	IL1B secr inh	DRD3 agonist	a7 integrin act	D3 antag	S2 tox
Cc1ccc(-n2nc(C)c3c2OC(N)=C(C#N)C3c2ccccc2F)cc1 (stereo not given)	-	-	-	-	-52.0	-
c1ccc(-c2cccs2)nc1	-	.	-	-	-	-
COc1ccc(C2c3ccc4ccccc4c3Oc3ncn(CCN4CCOCC4)c(=N)c32)cc1OC (stereo not given)	.	-52	-	-	-	?
CCOC(=O)N1CCN(C(=O)CSC2=NS(=O)(=O)c3cc(Cl)ccc3N2)CC1	-	-	-	-	-	-
CCc1ccc(C2=NN(CCC(=O)NC(C)CCc3ccccc3)C(=O)CC2)cc1 (stereo not given)	-	-52	-	-	-	-
Cc1ccnc(NC(=O)C2CCN(S(=O)(=O)c3ccc4c(c3)CC(C)N4C(=O)C3CCC3)CC2)c1 (stereo not given)	?	-69	-	-	-	?
O=C(CN1C(=O)S/C(=C\c2ccccc2F)C1=O)NC1C=CS(=O)(=O)C1 (stereo not given)	-	-70	-	-	-	-
O=C(c1ccc(Cl)cc1)C1CCN(Cc2ccccc2)CC1	.	-	-	-	-114	-
C#CCOCCOCCOCCNc1nc(N2CCN(C(=O)[C@H](C(C)C)n3cc(CCO)nn3)CC2)nc(N2CCN(C(=O)[C@H](Cc3ccc(O)cc3)n3cc(CCO)nn3)CC2)n1	-	-	-	-	-	-
CC1(C)CC(Nc2ccc(C(F)(F)F)cc2[N+](=O)[O-])CC(C)(C)N1	.	-52	-	-	-	-
O=C1CC(Sc2nnnn2-c2ccccc2)C(=O)N1c1cccc(Cl)c1 (stereo not given)	?	-	-	-	-	?
CC1CCN(C(=O)c2[nH]cnc2C(=O)N[C@@H](C)C(=O)OC(C)(C)C)CC1	-	-	-	-	-52	-
CCC(=O)c1ccc(-c2ccccc2)cc1	-	-	-	-	-	-
O=C(Nc1ccc(S(=O)(=O)Nc2nccs2)cc1)C1CC(=O)N(c2ccccc2)C1 (stereo not given)	-	-	-	-	-	-
C[C@H](CO)N1C[C@H](C)[C@@H](CN(C)Cc2ccc(Cl)c(Cl)c2)Oc2c(NC(=O)Cc3ccccc3)cccc2C1=O	28µM	?	-	-	-	14µM
COC(=O)c1ccc(CN2CCC(CO)(Cc3ccccc3Cl)CC2)cc1	-	-	-	-	-	-
COCCNC(=O)/C(C#N)=C/C(C)=C/c1ccccc1	-	-83	-	-	-	-
Cc1ccc2[nH]c3c(c2c1)CN(C)CC3	-	-	-	-	?	-
